Data on 40 compounds can be found in PubChem BioAssay AID602475 (National Center for Advancing Translational Sciences (NCATS), 2012).

Results filed as inconclusive are left out. A call without a number means that no potency is given here. Activity calls are given as the source filed them. Calls follow the shape of the dose curve; as a rule, active = well fitted inhibition curve with a large enough effect; inconclusive = small, poorly fitted or top-dose-only effect; inactive = no such curve, though single readings can be large or run the other way.

Sequence of Luciferin 4-monooxygenase (Photinus pyralis) (P08659 whole entry, looked up): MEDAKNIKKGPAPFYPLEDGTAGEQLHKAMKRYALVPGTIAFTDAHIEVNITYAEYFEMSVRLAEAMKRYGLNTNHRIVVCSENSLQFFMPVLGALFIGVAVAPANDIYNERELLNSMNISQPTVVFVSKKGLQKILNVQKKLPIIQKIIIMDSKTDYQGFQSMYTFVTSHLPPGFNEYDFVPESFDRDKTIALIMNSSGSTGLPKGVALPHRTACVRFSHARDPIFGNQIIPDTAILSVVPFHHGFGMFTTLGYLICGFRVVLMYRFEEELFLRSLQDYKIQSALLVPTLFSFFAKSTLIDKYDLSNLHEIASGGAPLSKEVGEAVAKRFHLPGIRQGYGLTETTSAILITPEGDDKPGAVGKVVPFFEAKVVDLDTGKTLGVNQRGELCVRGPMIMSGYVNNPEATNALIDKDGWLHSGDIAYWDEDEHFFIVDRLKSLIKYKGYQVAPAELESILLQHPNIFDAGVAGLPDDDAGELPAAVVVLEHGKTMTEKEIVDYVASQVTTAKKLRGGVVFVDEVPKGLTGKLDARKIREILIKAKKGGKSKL

The test concerns the target Luciferin 4-monooxygenase (Photinus pyralis) (UniProt P08659). The experiment in a line: FLuc inhibitory activity for the follow-up compounds in a biochemical assay with an in-house formulation of detection reagent. The following applies: purified FLuc, luminescence; series mostly up to 25.6 µM. An excerpt: NCGC Assay Overview: Firefly (Photinus pyralis) luciferase is one of the most commonly used transcriptional reporters. It is considered one of the more dynamically responsive reporters - that is, responsive to changes in reporter transcription - as it requires no post-translational modifications and is enzymatically active directly after protein synthesis (Wood, 1998). With no endogenous expression in mammalian cells and without the requirement of external excitation, it offers very little background signal, thus generally providing excellent signal to background for most assays. Previous profiling work to determine the prevalence of compounds that affect FLuc enzymatic activity (PubChem AID 411) identified that ~3% of the MLSMR library (then at ~72K) inhibited FLuc (Auld et al., 2008). […] Of the compounds identified in this profile that inhibited FLuc, 151 compounds were selected for further analysis, in an effort to better understand their mode of inhibiting FLuc. The assay described here was to determine the activity of the compounds in a FLuc assay that used an in-house formulation of detection reagent.
NCGC Assay Protocol Summary: Reagents: 300mM Tris-HCl, 300mM Trizma base, 300mM MgCl, 1% Triton-X100, 5mM DTT, 500uM Coenzyme A trilithium salt (Sigma #C3019),450uM ATP (Sigma #A7699), 1mM D-luciferin sodium salt monohydrate (Biosynth #L8240); 10nM P. pyralis luciferase (Sigma #L9506) Control compounds used were two known firefly luciferase inhibitors (3-(5-(3-chlorophenyl)-1,2,4-oxadiazol-3-yl)benzoic acid and 5-(2-fluorophenyl)-3-phenyl-1,2,4-oxadiazole), and DMSO. Assay Summary: Six microliters of buffer containing firefly luciferase (final concentrations: 50mM Tris acetate, 10nM P. pyralis luciferase) are dispensed into each well of a Greiner white, solid-bottom 1536-well format plate using a flying reagent dispenser (FRD). These assay plates were then treated with 23nL of compound or DMSO using a Kalypsys pin tool, which allows for delivery of a 12-point intraplate titration of each compound to the assay plate (quantitative HTS), with final compound concentrations ranging from approximately ~25uM to 0.1nM. Three microliters of 3X in-house detection reagent was then delivered by FRD to each well (final concentrations in assay: 300mM Tris-HCl, 300mM Trizma base, 300mM MgCl, 1% Triton-X100, 5mM DTT, 500uM Coenzyme A trilithium salt, 450uM ATP, 1mM D-luciferin sodium salt monohydrate). Luciferase activity was then measured using a ViewLux CCD imager (PerkinElmer), with an average exposure time of 2-30 seconds (2X binning, medium/high gain).
Consider `O=C(Nc1ccccc1C(=O)O)c1cccc(S(=O)(=O)N2CCCC2)c1`, for which the Potency entry was “inactive”.

For `Cc1ccc(C(=O)Nc2cccc(C(=O)O)c2)cc1`, the Potency was 13.8 µM (active). Regarding `COc1ccc2nc(NC(=O)CCc3nc(-c4ccccc4F)no3)sc2c1`, the Potency is 6.94 µM (active).

`O=C(Cc1ccccc1)Nc1ccccc1C(=O)Nc1ccc(C(=O)O)cc1`: the Potency result is “inactive”. To `CCOc1ccc(C(=O)Nc2ccccc2C(=O)O)cc1` belongs 6.94 µM (active); to `O=C(Nc1ccccc1C(=O)O)c1cccc(S(=O)(=O)Nc2ccc(Br)cc2)c1`, “inactive”. To `Nc1cccc(-c2nc3ccc(N)cc3s2)c1` belongs 3.9 µM (active); to `Cc1ccc(C(=O)Nc2cccc(C(=O)O)c2)cc1S(=O)(=O)N1CCCC1`, “inactive”; to `O=C(Nc1ccccc1C(=O)O)c1ccc(NC(=O)C2CCCCC2)cc1`, “inactive”. As for `Nc1ccccc1-c1nc2ccccc2s1`, the Potency entry was “inactive”. Take `O=C(Nc1ccccc1C(=O)O)c1cccc(NC(=O)c2ccccc2Cl)c1`: the Potency result was “inactive”.

For `Cc1ccc2nc(-c3ccc(NC(=O)CN4CCN(C(=O)c5ccco5)CC4)cc3)sc2c1`, the Potency is 2.46 µM (active). With `O=C(Nc1ccccc1C(=O)O)c1cc(S(=O)(=O)Nc2cccc(F)c2)ccc1Cl`, the Potency entry is “inactive”.

Consider `Cn1c(N/N=C/c2cc3ccccc3nc2Cl)nc2ccccc21`, for which the Potency result was “inactive”. As to `O=C(O)c1cccc(NC(=O)c2ccccc2NC(=O)c2ccco2)c1`, the Potency entry was “inactive”. To `c1ccc2sc(-c3ccc4c(c3)OCO4)nc2c1` belongs 4.91 µM (active). To `Cc1cccc(NS(=O)(=O)c2cccc(C(=O)Nc3cccc(C(=O)O)c3)c2)c1` belongs “inactive”; to `COc1ccc(C(=O)Nc2ccccc2C(=O)Nc2ccccc2C(=O)O)cc1`, “inactive”. To `COc1ccc2nc(NC(=O)c3ccc([N+](=O)[O-])o3)sc2c1` belongs 9.8 µM (active); to `CCOc1ccc2nc(NC(=O)c3ccccc3)sc2c1`, 6.19 µM (active). For the compound `CC(=O)Nc1cccc(-c2nc3ccccc3s2)c1C`, the Potency entry is “inactive”. To `O=C(Nc1ccccc1C(=O)O)c1cc(S(=O)(=O)Nc2ccccc2)ccc1Cl` belongs “inactive”. To `COc1ccc2nc(NC(=O)c3ccco3)sc2c1` belongs 6.94 µM (active); to `COc1ccc(CC(=O)Nc2ccc(-c3nc4ccccc4s3)c(C)c2)cc1`, 11 µM (active); to `O=C(Nc1ccccc1C(=O)O)c1cccc(NC(=O)c2ccc(Br)o2)c1`, “inactive”. With `COc1ccc2nc(NC(=O)c3cccs3)sc2c1` the entry was “inactive”; with `Cc1ccc(C(=O)Nc2cccc(C(=O)O)c2)cc1S(=O)(=O)N1CCCCC1`, “inactive”; with `O=C(O)c1ccc(NC(=O)c2ccccc2NC(=O)c2ccccc2Br)cc1`, “inactive”. Turning to `CCOc1ccc2nc(NC(=O)Cc3cccs3)sc2c1`, the Potency result was “inactive”. With `Cc1ccc(NS(=O)(=O)c2ccc(Cl)c(C(=O)Nc3cccc(C(=O)O)c3)c2)cc1` the entry was “inactive”. With `CN(C)c1cccc(C(=O)Nc2ccc(-c3nc4ccccc4s3)cc2)c1` the entry was “inactive”. For `Cc1ccc2sc(-c3ccc(N)cc3)nc2c1`, the Potency is 6.19 µM (active). With `O=C(Nc1ccccc1C(=O)O)c1ccccc1` the entry was “inactive”; with `Nc1ccccc1C(=O)Nc1cccc(C(=O)O)c1`, “inactive”; with `Cc1cccc(C(=O)Nc2ccc(-c3nc4ccccc4s3)cc2Cl)c1`, “inactive”. For `O=C(O)c1ccccc1NC(=O)c1ccccc1Nc1ccccc1`, the Potency entry was “inactive”. `CCOc1ccc2nc(NC(=O)c3ccoc3C)sc2c1`: the Potency was 4.91 µM (active). To `COc1ccc2nc(NC(=O)c3ccc(NS(=O)(=O)c4cccs4)cc3)sc2c1` belongs “inactive”. For the compound `COc1ccc(-c2cccc(C(=O)Nc3cccc(C(=O)O)c3)c2)cc1`, the Potency result was “inactive”. In the case of `Cc1ccc(C(=O)Nc2ccc(C(=O)O)cc2)cc1S(=O)(=O)Nc1ccccc1`, the Potency entry was “inactive”.
